The values that follow come from PubChem BioAssay (NCI).

Several values for one entry are separate records, joined by “and”; a condition that tells them apart may be missing. Equal values may be shown once. The panel holds about 83,000 compounds, 20% with a hit somewhere; the sample as a whole holds those more often.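 Step 1: grow cells in 96-well plates. Step 2: add test compound at a single concentration. Step 3: incubate 48 h. Step 4: record percent growth.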 Activity calls are given as the source filed them. Rule for the calls: active = growth percent below 10; inactive = the rest.

The subject of this experiment is MDA-MB-468 breast. The experiment in a line: NCI-60 one-dose screen, 48 h (100 = growth as untreated, 0 = no growth, -100 = all killed). To be noted: 10 µM unless noted.
As to `CCC(CC)NCCCCCNc1cc(OC)cc2cccnc12`, the growth was 57.8% (inactive). Next, `CC(C)(C)n1cc(-c2ccnc(NCCCNS(=O)(=O)c3ccc(Cl)cc3)c2)c(-c2cccc(O)c2)n1`: -44.5% (active); `CC1CCN(Cc2ccc(NC(=O)c3cc4ccc5cccnc5c4[nH]3)cc2)CC1`: 21% (inactive); `O=C(Nc1nc(-c2ccc(Cl)cc2)cs1)c1cc(O)c(O)c(O)c1`: 55.8% (inactive). Next, `CCN(CC)CCCNc1ccc(C)c2sc3ccccc3c(=O)c12`: -34.8% (active); `N#CC(C#N)=Cc1cc2ccccc2nc1Oc1ccc(C(F)(F)F)cc1`: 86.1% (inactive). Turning to `Nc1c(-c2nc3ccc(Br)cc3c(=O)[nH]2)nnn1-c1ccccc1`, the growth was 65.6% (inactive). Next, `O=C1C=C(c2ccccc2)C(O)(c2ccccc2)C1` (stereo unspecified): 108% (inactive); `COc1ccc2c(c1)c(-c1nn3c(=O)cc(-c4ccccc4)nc3s1)cn2C`: 20.1% (inactive). The figure for `c1ccc2c(c1)oc1c3c(ccc12)NCCC3` is -51.5% (active); for `O=Nc1c(O)ccc2ccccc12` it is 78.9% (inactive) and 81.4% (inactive); for `Cc1n(Cc2ccc3ccccc3c2)c(Cl)c(Cl)[n+]1Cc1ccc2ccccc2c1` it is -19.5% (active). As to `COc1cc(NCCCCN=C(N)N)c2ncccc2c1`, the growth is -29.6% (active). The figure for `CCOC(=O)/C(=C/c1ccc([N+](=O)[O-])cc1)C(=O)c1ccccc1` is 21.3% (inactive); for `COc1cc(-c2cc(/C=C3\C(=O)Nc4cc(Cl)ccc43)[nH]n2)cc(OC)c1OC` it is 58.3% (inactive). With `C=C1CC[C@@H]2[C@](C)(COC(C)=O)[C@H](OC(C)=O)CC[C@@]2(C)[C@@H]1C/C=C1/C(=O)OC[C@H]1OC(C)=O`, the growth was 7.98% (active). Next, `C=C(C)[C@@H]1CC[C@]2(C(=O)OC)CC[C@]3(C)[C@H](CC[C@@H]4[C@@]5(C)C/C(=C/c6ccc(OC)cc6)C(=O)C(C)(C)[C@@H]5CC[C@]43C)[C@@H]12`: 76% (inactive). The figure for `CC(=O)OCc1nc(C#N)c(N(C)C)o1` is 94.1% (inactive).

Consider `Oc1ccc(C(c2ccc(O)cc2)c2ccc(Br)cn2)cc1`, for which the growth is -35.7% (active). The figure for `COc1ccc(/C=C/C(=O)c2ccc(Nc3nc(NCCO)nc(Nc4ccc(Cl)cc4)n3)cc2)cc1` is 73% (inactive); for `C=CCCCOC1[C@H](OCc2ccccc2)C(OCc2ccccc2)C(OC)O[C@@H]1CNC(=O)c1cccc(I)c1` (stereo partly specified) it is 24.8% (inactive).

In the case of `Cc1cnc2nc(NN)[nH]n12`, the growth is 91% (inactive).

Take `Cc1ccc(NC(=O)c2ccc(CN3CCOCC3)c(C(F)(F)F)c2)cc1Oc1ccc(-c2[nH]nc3ncnc(N)c23)cc1`: the growth is 96.8% (inactive). The figure for `Cc1nc2c3c(ncn2n1)Oc1c(c(=O)[nH]c2ccccc12)C3c1ccc(Cl)cc1` (stereo unspecified) is 109% (inactive); for `O=C(Oc1cccc2ccccc12)c1ccccc1C(=O)c1ccccc1` it is 103% (inactive); for `Cc1cc2c3ccc(C)[n+](C)c3ccc2n1C` it is 19.1% (inactive).
